Measured values published in PubChem BioAssay (NCATS).
“And” between values parts separate entries of the source, which are not always exact repeats. Identical values can stand only once. Inconclusive results are not listed. The source holds several records for some structures; these can differ, active in one and inactive in another. The source made the active and inactive calls. Calls follow the shape of the dose curve; as a rule, active = well fitted curve in the direction sought with a large enough effect; inconclusive = small, poorly fitted or top-dose-only effect, or another doubt; inactive = no such curve, though single readings can be large; an effect the other way counts as inactive or inconclusive.

How the values were obtained:
[1] = Viability qHTS for spleen associated tyrosine kinase inhibitor (SYKi) naive MV4-11 cells (AID 1963823); also: nearly all actives have a fitted effect of over 40% in size
Outline: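 Seeding of 500 SYKi-naive MV4-11 cells per well onto pre-dispensed compounds preceded a 72 hr incubation at 37 C. Luminescent CellTiter-Glo signal, read after 10 min at room temperature, reflected viable cells.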

[2] = Viability qHTS for spleen associated tyrosine kinase inhibitor (SYKi) drug resistant MV4-11 cells (AID 1963824); also: nearly all actives have a fitted effect of over 35% in size
Outline: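 CellTiter-Glo luminescence, read 10 min after reagent addition, reports viability after a 72 hr compound exposure. Cells are an MV4-11 line made resistant to SYK inhibition, seeded at 500 per well onto compound-containing plates.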

[3] = Quantitative highthroughput screen to assess conditional lethalithy of NOMO1 cells grown in RPMI1640 with dialyzed fetal bovine serum (RPMI+ds) (AID 1963877); also: nearly all actives have a fitted effect of over 30% in size;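 as to Viability: series mostly up to about 46 µM; 100% = DMSO control wells and 0% = empty wells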
Outline: (§1)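 Each medium arm—HPLM with 10% dialyzed FBS, or RPMI1640 with 5 mM glucose and 10% untreated or dialyzed FBS—was screened against an 11-point, 3-fold compound titration for 48 h at 37 °C, with CellTiter-Glo luminescence as endpoint.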

[4] = Cellular viability qHTS for adrenocortical cancer (ACC) cell line SW-13 (AID 1963989); conditions: SW-13 ACC cells viability, CellTiter-Glo, 48 h; activity (max response): stronger effect = lower value; also: nearly all actives have a fitted effect of over 65% in size;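 as to activity (max response): cells grown in serum-free medium with ITS supplement; % is scaled to controls: 0 for no effect and ±100 for the full control effect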
Outline: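 Viability was read as CellTiter-Glo luminescence after 48 h compound treatment (up to 46 uM final) of SW-13 cells grown serum-free; titration curves were fit with a four-parameter logistic model to give IC50 and efficacy.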

[5] = Quantitative highthroughput screen to assess conditional lethalithy of P12 Ichikawa cells grown in RPMI1640 with dialyzed fetal bovine serum (RPMI+ds) (AID 1963880); conditions: Potency: P12-Ichikawa viability; also: nearly all actives have a fitted effect of over 35% in size;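 as to Viability: 100% = DMSO wells and 0% = empty wells on each plate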
Outline: as §1

[6] = Quantitative highthroughput screen to assess conditional lethalithy of P12 Ichikawa cells grown in RPMI1640 with untreated serum (RPMI+s) (AID 1963881); conditions: Potency: viability; also: nearly all actives have a fitted effect of over 35% in size;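 as to Viability: series mostly up to about 46 µM; 100% = DMSO wells and 0% = empty wells without cells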
Outline: as §1

[7] = Quantitative highthroughput screen to assess conditional lethalithy of SEM cells grown in RPMI1640 with unreated serum (RPMI+s) (AID 1963883); also: nearly all actives have a fitted effect of over 35% in size;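 as to Viability: 100% = DMSO wells and 0% = empty wells without cells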
Outline: as §1

[8] = Quantitative highthroughput screen to assess conditional lethalithy of SEM cells grown in RPMI1640 with dialyzed fetal bovine serum (RPMI+ds) (AID 1963884); also: nearly all actives have a fitted effect of over 35% in size;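 as to Viability: series mostly up to about 46 µM; 100% = DMSO control wells and 0% = empty wells without cells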
Outline: as §1

[9] = Cellular viability qHTS for adrenocortical cancer (ACC) cell line NCI-H295R (AID 1963990); also: nearly all actives have a fitted effect of over 60% in size
Outline: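 CellTiter-Glo ATP luminescence, read 48 h after compound addition, measured viability of NCI-H295R adrenocortical cells grown serum-free with ITS. Final concentrations spanned up to 46 uM. Data normalized to DMSO and doxorubicin, fitted for IC50 and maximal response.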

[10] = Quantitative highthroughput screen to assess conditional lethalithy of NOMO1 cells grown in Human Plasma-Like Medium with dialyzed fetal bovine serum (HPLM+ds) (AID 1963878); also: nearly all actives have a fitted effect of over 35% in size;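 as to Viability: 100% = DMSO wells and 0% = empty wells on each plate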
Outline: as §1

[11] = Quantitative highthroughput screen to assess conditional lethalithy of P12 Ichikawa cells grown in Human Plasma-Like Medium with dialyzed fetal bovine serum (HPLM+ds) (AID 1963879); conditions: Potency: viability; also: nearly all actives have a fitted effect of over 35% in size; as to Viability: series mostly up to about 46 µM
Outline: as §1

[12] = Quantitative highthroughput screen to assess conditional lethalithy of SEM cells grown in Human Plasma-Like Medium with dialyzed fetal bovine serum (HPLM+ds) (AID 1963882); also: nearly all actives have a fitted effect of over 35% in size; as to Viability: series mostly up to about 46 µM
Outline: as §1
Potency is read from the fitted curve at half-maximal effect.

CC(C)(C)c1nc2c3cc[nH]c(=O)c3c3cc(F)ccc3c2[nH]1
inactive: activity (max response) [4] -16.1%
active: Potency [1] 411 nM | Potency [2] 651 nM | Potency [3] 4.69 µM

Cc1cc(Nc2nc(N[C@@H](C)c3ccc(F)cc3)c(C#N)cc2F)n[nH]1
active: Potency [1] 651 nM | Potency [2] 580 nM and 590 nM | Potency [3] 2.64 µM | Potency [5] 2.09 µM | Potency [6] 2.35 µM | Potency [7] 2.96 µM | Potency [8] 2.64 µM | Potency [4] 3.16 µM

CCC(C(=O)O)C1CCC(C)C(C(C)C(O)C(C)C(=O)C(CC)C2OC3(C=CC(O)[C@@]4(CC[C@](C)(C5CC[C@@](O)(CC)C(C)O5)O4)O3)C(C)CC2C)O1 (stereo not given in full)
active: Potency [1] 332 nM | Potency [2] 417 nM | Potency [3] 1.18 µM | Potency [7] 1.66 µM | Potency [4] 2.82 µM | Potency [9] 0.708 µM

c1cnc2cc3c(cc2n1)C1CNCC3C1
inactive: Potency [1] | Potency [2] | Potency [10] | Potency [11] | Potency [5] | Potency [6] | Potency [12] | Potency [7] | Potency [8] | activity (max response) [4] 7.13% and 6.77% | Potency [9]

CC1(CN2CCC(n3c(=O)[nH]c4ccccc43)CC2)OCc2ccccc2-n2cccc21 (stereo not given)
active: Potency [1] 16600 nM | Potency [2] 21.1 µM and 10.3 µM and 14.8 µM | Potency [4] 20.6 µM and 25.1 µM | Potency [9] 23.1 µM
inactive: Potency [10] | Potency [11] | Potency [5] | Potency [6] | Potency [7] | Potency [8]

CNC(=O)c1cc(Oc2ccc(NC(=O)Nc3ccc(Cl)c(C(F)(F)F)c3)cc2)ccn1
active: Potency [1] 21.1 nM | Potency [2] 23.5 nM and 59.6 nM and 13 nM | Potency [3] 18.7 µM | Potency [4] 8.91 µM and 11.6 µM

c1ccc(CNc2nc(NCc3ccccc3)c3ccccc3n2)cc1
active: Potency [1] 1860 nM | Potency [2] 2090 nM | Potency [10] 26.4 µM | Potency [4] 3.98 µM | Potency [9] 7.08 µM
inactive: Potency [11] | Potency [8]

CS(=O)(=O)c1cccc(CNc2nc(Nc3ccc4c(c3)CCC(=O)N4)ncc2C(F)(F)F)c1
active: Potency [1] 105 nM | Potency [2] 164 nM | Potency [3] 18.7 µM | Potency [12] 8.33 µM | Potency [7] 5.26 µM | Potency [8] 6.62 µM

Cc1nn(C)c(COc2ccc(N3CCN(S(=O)(=O)N(C)C)CC3)cc2)c1-c1cccc2c(CCCOc3cccc4ccccc34)c(C(=O)O)n(CCN3CCOCC3)c12
inactive: Potency [3] | activity (max response) [4] -16.3% | Potency [9]
7.42 µM (active) and inactive: Potency [1]
6.61 µM (active) and inactive: Potency [2]

O=C(Nc1nc2cccc(-c3ccc(CN4CCS(=O)(=O)CC4)cc3)n2n1)C1CC1
active: Potency [1] 2.59 µM and 5.25 µM | Potency [2] 2.91 µM and 7.42 µM | Potency [10] 23.5 µM | Potency [4] 25.1 µM | Potency [9] 28.2 µM

OCCN1CCN(CCCN2c3ccccc3Sc3ccc(C(F)(F)F)cc32)CC1
inactive: activity (max response) [4] 8.75% | Potency [9]
active: Potency [1] 16.8 µM and 5.25 µM | Potency [2] 26.6 µM and 5.25 µM | Potency [11] 7.43 µM | Potency [5] 14.8 µM | Potency [6] 11.8 µM

CC1=C(C(=O)Nc2cc3cn[nH]c3cc2F)C(c2ccc(Cl)cc2F)N=C(c2ccnc(Cl)c2)N1 (stereo not given)
active: Potency [1] 4610 nM | Potency [2] 4.61 µM and 5.9 µM | Potency [11] 20.9 µM | Potency [5] 20.9 µM | Potency [6] 18.7 µM | Potency [12] 16.6 µM | Potency [7] 18.7 µM | Potency [8] 16.6 µM | Potency [9] 25.1 µM

Cc1cc(C(=O)NOCCO)c(Nc2ccc(I)cc2F)n(C)c1=O
active: Potency [1] 52.5 nM | Potency [2] 41.1 nM | Potency [12] 0.0662 µM | Potency [8] 0.0074 µM
inactive: Potency [11] | Potency [5] | Potency [7]

CN(C)c1ccc2cc(C(=O)N[C@@H](CCCN=C(N)CCl)C(=O)NCc3ccccc3)ccc2c1
inactive: activity (max response) [4] -6.76% | Potency [9]
active: Potency [1] 5250 nM | Potency [2] 4680 nM | Potency [10] 23.5 µM | Potency [7] 26.4 µM | Potency [8] 26.4 µM

Nc1nc(Cl)nc2c1ncn2[C@@H]1O[C@H](CO)[C@@H](O)[C@H]1F
active: Potency [1] 82 nM | Potency [2] 164 nM
inactive: Potency [11] | Potency [5] | Potency [6] | Potency [12] | Potency [7] | Potency [8]

NC1(c2ccc(-c3nc4ccn5c(=O)[nH]nc5c4cc3-c3ccccc3)cc2)CCC1
active: Potency [1] 3720 nM | Potency [2] 11.9 µM and 8.2 µM and 5.9 µM | Potency [10] 20.9 µM | Potency [12] 1.66 µM | Potency [7] 2.09 µM | Potency [8] 1.48 µM | Potency [4] 20.6 µM and 17.8 µM | Potency [9] 10.3 µM and 7.94 µM

C[C@@H](Oc1cc(-n2cnc3ccc(CN4CCN(C)CC4)cc32)sc1C(N)=O)c1ccccc1C(F)(F)F
active: Potency [1] 20.9 nM | Potency [2] 10.5 nM | Potency [11] 0.0296 µM | Potency [5] 0.0332 µM | Potency [6] 0.0332 µM | Potency [7] 0.0332 µM | Potency [4] 0.0501 µM

N#CCNC(=O)c1ccc(-c2ccnc(Nc3ccc(N4CCOCC4)cc3)n2)cc1
active: Potency [1] 411 nM | Potency [2] 580 nM and 934 nM | Potency [10] 23.5 µM | Potency [12] 11.8 µM | Potency [7] 10.5 µM | Potency [4] 25.1 µM
